Results taken from PubChem BioAssay AID2401 (Southern Research Specialized Biocontainment Screening …, 2010).
Out of some 2,200 compounds screened, about 530 (24%) were called active.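 The calls were made as follows: active = inhibition above a set limit at one or more concentrations of the dose series; inactive = inhibition under that limit at every dose.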 The list is a sample of the results. Measured potencies and affinities stand elsewhere.

Assay: S. Typhimurium nonspecific reporter signal inhibition – Salmonella Typhimurium, GFP fluorescence, counter-screen for PhoP regulon inhibitor project, dose response (AID 2401);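 also: S. typhimurium with Mg-insensitive nmpC-GFP reporter grown at 10 µM Mg2+; drop in reporter fluorescence reflects general culture growth inhibition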
Settings: 4 h; series mostly up to 150 µM
With `CCn1c(CNC(=O)c2cccc(C)c2)nc2ccccc21` the outcome was “inactive”.
In the case of `COc1ccccc1-c1c(C#N)c(N)nc2c1CCc1ccccc1-2`, the outcome was “inactive”.
In the case of `O=c1cc(Cc2ccccc2)[nH]c(=S)[nH]1`, the outcome was “inactive”.
For `CCOC(=O)Cc1ccc(NS(=O)(=O)c2ccc(SC)cc2)cc1`, the outcome was “inactive”.
In the case of `NC1=NC(=Nc2cccc(Cl)c2)c2ccccc21`, the outcome was “inactive”.
In the case of `C#CCOc1ccc(/C=C2\SC(=S)N(Cc3cccnc3)C2=O)cc1`, the outcome was “inactive”.
In the case of `COCCNC(=O)c1ccc(C(=O)NCCOC)s1`, the outcome was “inactive”.
For `CC(Nc1ccc(Br)cn1)c1cc(Cl)ccc1O` (stereo not given), the outcome was “inactive”.
For `COc1cc([N+](=O)[O-])cc(/C=N/NC(=O)c2cccnc2)c1O`, the outcome was “inactive”.
With `COc1ccc(/C=N/NC(=O)c2ccc3c(c2)OCCO3)cc1[N+](=O)[O-]` the outcome was “inactive”.
For `O=C(Nc1cc(C(F)(F)F)ccc1N1CCOCC1)c1ccc(Br)o1`, the outcome was “inactive”.
With `Cc1nc(N2CCN(Cc3ccc4c(c3)OCO4)CC2)nc2c1C(=O)CC(c1ccco1)C2` (stereo not given) the outcome was “inactive”.
For `CC1CCN(S(=O)(=O)c2cccc(C(=O)N(C)C3CCS(=O)(=O)C3)c2)CC1` (stereo not given), the outcome was “inactive”.
With `CN1c2ccccc2C(O)=C(C(=O)Nc2ccccc2)S1(=O)=O` the outcome was “inactive”.
For `O=C(N/N=C/c1ccc(F)cc1)c1cc(-c2ccco2)nc2ccccc12`, the outcome was “inactive”.
With `COC(=O)C1=C(C)N(C)C(=O)/C1=C\c1ccco1` the outcome was “inactive”.
For `O=C(COc1ccccc1)NC(=S)Nc1ccc2c3c(cccc13)CC2`, the outcome was “inactive”.
With `Cc1ccc(C(=O)CSc2ncnc3sc4c(c23)CCCC4)cc1` the outcome was “inactive”.
For `COc1ccc(N2CCN(C(=O)CN(c3cccc(Br)c3)S(C)(=O)=O)CC2)cc1`, the outcome was “inactive”.
With `O=C(/C=C/c1ccco1)Oc1cc(Br)cc(/C=N/NC(=O)c2ccccc2O)c1` the outcome was “inactive”.
With `CCN1CCN(C(=O)c2ccc3c(=O)n(Cc4ccccc4OC)c(=S)[nH]c3c2)CC1` the outcome was “inactive”.
With `Cc1cc(C)nc(Nc2ccc(N3CCCC3)cc2)n1` the outcome was “inactive”.
In the case of `O=C(NCCc1ccccc1)c1ccc2nc(-c3ccco3)c(-c3ccco3)nc2c1`, the outcome was “inactive”.
With `Clc1ccc(OCCn2ccnc2)c(Br)c1` the outcome was “inactive”.
For `O=C(NC1CCN(C(=O)N2c3ccccc3Sc3ccccc32)CC1)c1ccco1`, the outcome was “inactive”.
In the case of `CCn1c2ccccc2c2cc(C3N=C(N)Nc4nc5ccccc5n43)ccc21` (stereo not given), the outcome was “inactive”.
In the case of `O=C(CN1CCN(c2ccccn2)CC1)Nc1ccc(Oc2ccccc2)cc1`, the outcome was “inactive”.
With `COc1ccc(OC)c(C2=Nn3c(nnc3-c3cc(OC)c(OC)c(OC)c3)SC2)c1` the outcome was “inactive”.
In the case of `O=C1CCCc2nc(N3CCN(Cc4ccccc4)CC3)ncc21`, the outcome was “inactive”.
With `COc1ccc(Nc2sc(C(=O)Nc3cccc(Cl)c3)c(N)c2C(=O)Nc2ccccc2OC)cc1` the outcome was “inactive”.
With `O=S(=O)(c1ccc(F)c2ccccc12)N1CCCCC1` the outcome was “inactive”.
For `Cn1ccnc1SCC(=O)Nc1sccc1C#N`, the outcome was “inactive”.
For `Cn1cc(C(CC(=O)O)C(=O)O)c2ccccc21` (stereo not given), the outcome was “inactive”.
For `c1ccc2c(N3CCCCCC3)nc(-c3ccncc3)nc2c1`, the outcome was “inactive”.
For `CCOC(=O)c1cnc2ccc(OCC)cc2c1N1CCN(c2ccccc2)CC1`, the outcome was “inactive”.
For `Cc1ccc(NC(=O)CCCSc2nc3ccccc3[nH]2)cc1`, the outcome was “inactive”.
In the case of `CCN(CCO)Cc1csc2ccccc12`, the outcome was “inactive”.
With `CC(C)CCNC(=O)C12CN(Cc3ccccc3)CC1C(c1cccc([N+](=O)[O-])c1)=NO2` (stereo not given) the outcome was “inactive”.
With `CCCn1c(NCc2c[nH]c3ccccc23)nc2ccccc21` the outcome was “inactive”.
In the case of `COc1ccc(-c2cc(C(=O)Nc3ccc(S(=O)(=O)Nc4ncccn4)cc3)c3ccccc3n2)cc1`, the outcome was “inactive”.
In the case of `Nc1nc(C2CCCCC2)cs1`, the outcome was “inactive”.
In the case of `Clc1ccc(-n2ncc3c(NCc4cccs4)ncnc32)cc1`, the outcome was “inactive”.
For `CC(C)Cc1nc2ccc(N)cc2[nH]1`, the outcome was “inactive”.
With `COc1cccc(-c2nnc3sc(-c4ccc(C)cc4)nn23)c1` the outcome was “inactive”.
For `Cc1nc2c(C(=O)NCCC(C)C)c[nH]n2c(=O)c1Cc1ccccc1F`, the outcome was “inactive”.
With `CC(C)(C)NC(=O)CSc1nnc(-c2ccncc2)o1` the outcome was “inactive”.
With `CCCCCCC(=O)N(O)C1CC(=O)N(c2ccc(C)cc2)C1=O` (stereo not given) the outcome was “inactive”.
For `O=C(c1ccco1)[C@@H]1[C@@H]2C(=O)N(c3ccc(F)cc3)C(=O)[C@@H]2[C@H]2C=Cc3ccccc3N21`, the outcome was “inactive”.
For `CCC(=O)NC1=C(NC(C)c2ccccc2)C(=O)c2ccccc2C1=O` (stereo not given), the outcome was “inactive”.
For `O=S(=O)(c1ccc(NC(=S)Nc2ccc3c(c2)OCO3)cc1)N1CCOCC1`, the outcome was “inactive”.
With `Nc1ccc(N(c2ccccc2)c2ccc(N)cc2)cc1` the outcome was “inactive”.
With `CSc1nsc(SCC(=O)Nc2ccc(C(C)=O)cc2)n1` the outcome was “inactive”.
For `O=C(Cc1cccs1)N(c1ccccc1)C1C=CS(=O)(=O)C1` (stereo not given), the outcome was “inactive”.
In the case of `O=C(OCC(=O)c1ccc(S(=O)(=O)N2CCCC2)cc1)C1=COCCO1`, the outcome was “inactive”.
In the case of `NNC(=S)Nc1ccc(Cl)cc1`, the outcome was “inactive”.
For `COc1ccc2cc(C#N)c(NC(C)C)nc2c1`, the outcome was “inactive”.
In the case of `NC(=S)c1cc2ccc(O)cc2oc1=O`, the outcome was “inactive”.
With `Cc1ccc(NC(=S)NCCc2ccccc2)c(C)c1` the outcome was “inactive”.
With `CNC(=O)CSc1nnc(-c2cccnc2)n1CCc1ccccc1` the outcome was “inactive”.
With `COc1nc(N(c2ccccc2)c2ccccc2)nc(-n2ccnc2)n1` the outcome was “inactive”.
With `COc1cc(CNc2ccc(CNc3ncn[nH]3)cc2)ccc1OCc1ccccc1` the outcome was “inactive”.
For `CCc1cccc(NC(=O)CCCSc2nc3ccccc3[nH]2)c1`, the outcome was “inactive”.
In the case of `CC(C)Nc1cc(C(F)(F)F)nc(-c2ccccn2)n1`, the outcome was “inactive”.
With `O=C1c2ccccc2C(=O)N1Cc1nc(-c2ccccn2)no1` the outcome was “inactive”.
With `S=c1nc(-c2ccccc2)oc2c1CCCC2` the outcome was “inactive”.
For `c1ccc(-c2ncnc3nc4n(c23)CCC4)cc1`, the outcome was “inactive”.
With `O=C(Nc1cccc2ccccc12)OC1C=CS(=O)(=O)C1` (stereo not given) the outcome was “inactive”.
For `Cc1cccc(-n2c(SCC(N)=O)nc3c(c2=O)C2(CCCC2)Cc2ccccc2-3)c1`, the outcome was “inactive”.
For `COc1ccc(Nc2nc(-c3cccc([N+](=O)[O-])c3)nc3ccccc23)cc1`, the outcome was “inactive”.
For `C=CCSc1nnc(-c2ccc(Cl)cc2Cl)o1`, the outcome was “inactive”.
In the case of `c1ccc(-c2nnc(SCCC3OCCCO3)o2)cc1`, the outcome was “inactive”.
With `COc1ccc(S(=O)(=O)n2nc(OC(=O)c3ccccc3Br)cc2N)cc1` the outcome was “inactive”.
For `CCC(=O)c1ccc(OCC(O)CNCc2ccc(F)cc2)cc1` (stereo not given), the outcome was “inactive”.
In the case of `COc1ccc(N(C(=O)CCl)C(C(=O)NCCc2ccccc2)c2cccs2)cc1` (stereo not given), the outcome was “inactive”.
With `COc1cccc(OCC(O)CN2CCN(c3ccccn3)CC2)c1` (stereo not given) the outcome was “inactive”.
For `COc1ccc(C2=C(Nc3ccc(C)cc3)c3ccccc3C2=O)cc1`, the outcome was “inactive”.
For `Cc1cc(Nc2ccccc2)nc2cc(O)ccc12`, the outcome was “inactive”.
With `COc1ccc(NC2=Nc3cccc4cccc2c34)cc1` the outcome was “inactive”.
In the case of `Cc1cc(=O)oc2cc(OCC(O)CN3CCc4ccccc4C3)ccc12` (stereo not given), the outcome was “inactive”.
With `C=CCN(C(=O)c1cccc(S(=O)(=O)N2CCN(C)CC2)c1)c1nc(-c2ccccc2)cs1` the outcome was “inactive”.
With `O=C(O)CCc1nnc2n(Cc3ccc(F)cc3)c(=O)c3ccccc3n12` the outcome was “inactive”.
With `Cc1nc(-c2ccccn2)sc1C(=O)Nc1ccc(F)cc1F` the outcome was “inactive”.
For `CN(C(=O)/C=C/c1ccccc1)C1CCS(=O)(=O)C1` (stereo not given), the outcome was “inactive”.
In the case of `COc1ccccc1N1CCN(c2ccc(-c3ccccc3)nn2)CC1`, the outcome was “inactive”.
In the case of `COc1cc(CNCc2ccccn2)ccc1OCC(=O)NC(C)(C)C`, the outcome was “inactive”.
In the case of `Cc1ccc(NS(=O)(=O)c2ccccc2)c2c1CC(C)(C)O2`, the outcome was “inactive”.
In the case of `Cc1cc(C)nc(N(C#N)C(C)C(=O)N(C)C)n1` (stereo not given), the outcome was “inactive”.
For `Cc1cc2cc(CCNC(=O)c3cccs3)c(=O)[nH]c2cc1C`, the outcome was “inactive”.
For `Cc1ccc(C(=O)Nc2ccccc2C(N)=O)o1`, the outcome was “inactive”.
With `COc1cccc(Cn2cnc3c(NS(=O)(=O)c4cccc(Cl)c4Cl)c(C)c(C)cc32)c1` the outcome was “inactive”.
With `CC(C)(C)c1ccc(NC(=O)COC(=O)c2ccc([N+](=O)[O-])s2)cc1` the outcome was “inactive”.
With `Cc1[nH]c2ccccc2c1C(=O)CN1CCSCC1` the outcome was “inactive”.
With `Cc1cc(=O)oc(C)c1C(=O)NCc1cccnc1` the outcome was “inactive”.
For `Cc1nn(CCOc2ccccc2)c(=O)n1-c1ccc(F)cc1`, the outcome was “inactive”.
In the case of `O=C(NCc1ccco1)c1c2c(nc3ccccc13)CCC2`, the outcome was “inactive”.
For `Cc1cccc(NC(=O)Cn2c(/C=C/c3ccccc3)nc3ccccc32)c1`, the outcome was “inactive”.
In the case of `Cc1ccc(C(=O)NNc2c3ccccc3nc3ccccc23)cc1`, the outcome was “inactive”.
In the case of `Cc1cccc(OCC(=O)NNc2c3ccccc3nc3ccccc23)c1`, the outcome was “inactive”.
With `Cc1ccc(CSCc2nc3ccccc3[nH]2)cc1` the outcome was “inactive”.
With `Cc1ccccc1NC(=O)c1sc2nc3c(c(-c4ccco4)c2c1N)CCC3` the outcome was “inactive”.
In the case of `Cn1c(-c2ccc3c(c2)OCO3)cnc1NCc1cccc(Cl)c1`, the outcome was “inactive”.
With `CC(=O)c1c(C)n([O-])c2ccccc2[n+]1=O` the outcome was “inactive”.
In the case of `COC(=O)c1sccc1NC(=O)C1C2C=CC(O2)C1C(=O)O` (stereo not given), the outcome was “inactive”.
With `COC(=O)c1ccc2nc(C(F)(F)F)[nH]c2c1` the outcome was “inactive”.
With `N#CCCN(C(=O)CN1C(=O)NC2(CCCC2)C1=O)c1ccccc1F` the outcome was “inactive”.
For `O=C1C(Nc2ccccc2)=C/C(=N/S(=O)(=O)c2cccs2)c2ccccc21`, the outcome was “inactive”.
For `COc1cc(C=O)ccc1OCCCOc1ccccc1[N+](=O)[O-]`, the outcome was “inactive”.
In the case of `Cc1snc(S(=O)(=O)/C(C#N)=N\Nc2ccccc2)c1C#N`, the outcome was “inactive”.
With `C(=Nc1ccc(Nc2ccccc2)cc1)c1ccc2ccccc2c1` the outcome was “inactive”.
In the case of `Cc1ccsc1C=Nc1ccc(O)cc1`, the outcome was “inactive”.
For `Cc1nnc(NC(=O)CSc2ncnc3scc(-c4ccccc4)c23)s1`, the outcome was “inactive”.
With `Cc1onc(-c2c(F)cccc2Cl)c1C(=O)Nc1cccc(Cn2cccn2)c1` the outcome was “inactive”.
For `CCOc1ccc(NC(=O)CCC(=O)n2nc(C)cc2C)cc1`, the outcome was “inactive”.
For `COc1cc(OC)c(C(=O)Nc2ccc(S(=O)(=O)Nc3ncccn3)cc2)cc1OC`, the outcome was “inactive”.
In the case of `COc1nccnc1NS(=O)(=O)c1ccc(NC(=S)NC(=O)c2cccnc2)cc1`, the outcome was “inactive”.
